Assay [1] is described as follows: antimalarial activity against Dd2 strain (AID 2302;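 active = growth inhibition above 50% at the single 2 µM test dose, taken to imply half-maximal potency below 2 µM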;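 note: 0% = DMSO untreated growth and 100% = chloroquine plus artemisinin killed control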). The note with it: P. falciparum Dd2 in RBCs, LDH growth readout, 72 h; at 2 µM; hits give high values.
The nature of assay [2]: human hepatoma cell viability loss – ATP luminescence, cytotoxicity control for P. falciparum antimalarial project, primary screen (AID 2303;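 active = inhibition above 50%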;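 note: 0% = DMSO wells and 100% = digitonin-killed cells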). The note with it: HepG2 viability, 24-48 h, at 10 µM, hits give high values.
For assay [3], the target named is L-lactate dehydrogenase (Plasmodium falciparum (isolate CDC / Honduras)) (UniProt Q27743). The assay is described as follows: PfLDH activity inhibition – cell lysate, 3D7 strain, counter-screen for P. falciparum growth inhibition project (AID 2304).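 Note: 0% = vehicle and 100% = reference inhibitor.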 The following applies: P. falciparum 3D7 crude extract, LDH APAD/NBT absorbance; at 2 µM; hits give high values. On the technique in general: A counterscreen serves to expose hits that act by an unwanted route or on another target.
L-lactate dehydrogenase (Plasmodium falciparum (isolate CDC / Honduras)), sequence (Q27743 whole entry, looked up): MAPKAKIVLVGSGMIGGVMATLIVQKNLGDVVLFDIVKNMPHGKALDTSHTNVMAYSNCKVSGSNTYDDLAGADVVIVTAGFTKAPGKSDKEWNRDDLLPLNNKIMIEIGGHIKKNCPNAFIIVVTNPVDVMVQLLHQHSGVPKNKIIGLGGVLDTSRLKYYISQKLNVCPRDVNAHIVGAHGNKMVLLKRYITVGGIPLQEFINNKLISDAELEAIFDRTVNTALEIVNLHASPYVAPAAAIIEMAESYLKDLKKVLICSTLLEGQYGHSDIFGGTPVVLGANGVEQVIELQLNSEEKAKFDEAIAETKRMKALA

The nature of assay [4]: inhibition of 3D7 malaria parasite growth – strain 3D7 (AID 2306).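 Note: 0% = DMSO wells and 100% = chloroquine plus artemisinin control wells.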 The note with it: P. falciparum 3D7 erythrocytic growth, LDH absorbance, 72 h; at 2 µM; hits give high values.
For assay [5], the target named is Calcium-dependent protein kinase 1 (Plasmodium falciparum (isolate 3D7)) (UniProt P62344). The assay is described as follows: PfCDPK1 kinase inhibitors, biochemical, TCAMS library (AID 1159585; cut-off not given, nearly all actives have IC50 up to about 0.98 µM;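 note: inhibitors leave more ATP so luminescence rises with inhibition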). The following applies: recombinant PfCDPK1, Kinase-Glo ATP depletion luminescence. Background: Kinase-Glo measures the ATP left after a reaction by luminescence.
Calcium-dependent protein kinase 1 (Plasmodium falciparum (isolate 3D7)), sequence (P62344 whole entry, looked up): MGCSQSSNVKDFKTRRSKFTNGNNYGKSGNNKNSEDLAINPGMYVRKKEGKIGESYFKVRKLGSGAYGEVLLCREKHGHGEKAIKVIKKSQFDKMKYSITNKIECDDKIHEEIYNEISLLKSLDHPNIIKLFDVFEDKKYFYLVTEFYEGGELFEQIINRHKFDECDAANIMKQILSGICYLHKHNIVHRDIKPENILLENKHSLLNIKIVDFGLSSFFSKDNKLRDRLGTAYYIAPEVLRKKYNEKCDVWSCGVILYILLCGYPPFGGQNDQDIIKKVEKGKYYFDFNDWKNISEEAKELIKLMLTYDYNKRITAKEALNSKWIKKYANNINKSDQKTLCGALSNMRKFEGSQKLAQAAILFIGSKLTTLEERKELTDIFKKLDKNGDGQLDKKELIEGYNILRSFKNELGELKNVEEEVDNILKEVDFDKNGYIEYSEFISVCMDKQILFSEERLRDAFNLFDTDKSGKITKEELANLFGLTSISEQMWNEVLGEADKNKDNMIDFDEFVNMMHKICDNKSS
Assay [6] concerns the target Plasmodium falciparum protein kinase 6 (PK6, PF3D7_1337100) (UniProt Q8IDW1). The assay is described as follows: PfPK6 kinase inhibitors, biochemical, TCAMS library (AID 1159586). The note with it: recombinant PfPK6, Kinase-Glo ATP depletion luminescence.
Assay [7] has as its target Protein kinase 7 (PK7), Plasmodium falciparum 3D7 (PF3D7_0213400) (UniProt Q7YTF7). The assay is described as follows: inhibition of Plasmodium PK7 catalytic activity – biochemical, TCAMS antimalarial set, Kinase-Glo luminescence (AID 1159587). The following applies: recombinant PfPK7, Kinase-Glo ATP depletion luminescence.
For assay [8], the target named is Calcium-dependent protein kinase 4 (Plasmodium falciparum (isolate 3D7)) (UniProt Q8IBS5). The assay is described as follows: PfCDPK4 kinase inhibitors, biochemical, TCAMS library (AID 1159588; cut-off not given, nearly all actives have IC50 up to about 0.91 µM). The note with it: recombinant PfCDPK4, Kinase-Glo ATP depletion luminescence.
Calcium-dependent protein kinase 4 (Plasmodium falciparum (isolate 3D7)), sequence (Q8IBS5 whole entry, looked up): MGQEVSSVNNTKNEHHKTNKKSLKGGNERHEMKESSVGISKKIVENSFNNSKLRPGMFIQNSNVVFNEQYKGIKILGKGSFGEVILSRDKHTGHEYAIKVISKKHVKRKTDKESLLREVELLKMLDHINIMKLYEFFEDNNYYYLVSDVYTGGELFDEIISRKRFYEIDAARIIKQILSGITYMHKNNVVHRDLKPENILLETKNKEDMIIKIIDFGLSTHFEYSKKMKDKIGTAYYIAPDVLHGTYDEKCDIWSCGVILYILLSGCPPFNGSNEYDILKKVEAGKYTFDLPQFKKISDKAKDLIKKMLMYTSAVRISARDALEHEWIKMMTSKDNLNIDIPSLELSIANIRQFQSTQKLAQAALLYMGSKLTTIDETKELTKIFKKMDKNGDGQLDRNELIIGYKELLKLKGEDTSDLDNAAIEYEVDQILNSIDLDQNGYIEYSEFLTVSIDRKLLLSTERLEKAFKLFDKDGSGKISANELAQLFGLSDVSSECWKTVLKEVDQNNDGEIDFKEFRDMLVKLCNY

Values without a mark were called inactive. For some assays here: Measured potencies and affinities stand elsewhere. The source made the active and inactive calls. Unless noted, the rule behind the calls is not given here.

As a reminder, the inhibition is the relative decrease from the control value, in per cent.

Plasmodium falciparum protein kinase 6 (PK6, PF3D7_1337100), sequence (Q8IDW1 1-305): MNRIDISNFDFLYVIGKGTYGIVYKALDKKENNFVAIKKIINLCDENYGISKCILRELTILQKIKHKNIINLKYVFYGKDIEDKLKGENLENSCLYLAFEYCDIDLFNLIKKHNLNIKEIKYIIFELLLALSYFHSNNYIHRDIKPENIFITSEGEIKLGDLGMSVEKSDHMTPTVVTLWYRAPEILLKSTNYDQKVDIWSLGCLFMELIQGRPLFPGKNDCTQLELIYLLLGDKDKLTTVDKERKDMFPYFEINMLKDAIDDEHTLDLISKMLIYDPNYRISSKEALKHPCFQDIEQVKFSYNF
Protein kinase 7 (PK7), Plasmodium falciparum 3D7 (PF3D7_0213400), sequence (Q7YTF7 1-343): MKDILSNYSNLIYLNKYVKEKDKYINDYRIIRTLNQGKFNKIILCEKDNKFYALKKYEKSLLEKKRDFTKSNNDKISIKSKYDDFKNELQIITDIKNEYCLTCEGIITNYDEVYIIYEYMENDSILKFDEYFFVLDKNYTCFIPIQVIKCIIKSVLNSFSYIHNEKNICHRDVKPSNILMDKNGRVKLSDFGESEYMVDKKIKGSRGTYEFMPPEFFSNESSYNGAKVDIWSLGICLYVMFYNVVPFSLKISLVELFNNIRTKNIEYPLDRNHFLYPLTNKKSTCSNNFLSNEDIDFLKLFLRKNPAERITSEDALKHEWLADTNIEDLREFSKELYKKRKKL

Regarding `COC(=O)c1ccccc1COc1ccc(CC2(NC(=O)[C@H](Nc3ccc(C#N)c4ccccc34)C(C)(C)C)CCCC2)cc1`, the results for the growth inhibition in assay [1] and in assay [4] were 82% (active) and 95% (active), respectively. For the same compound, the inhibition in assay [2] is 1%; in assay [3], 2%. Moreover, the result in assay [5], in assay [6], in assay [7] and in assay [8] was inactive.
As to `COc1ccc2[nH]c(C(=O)Nc3cccc(-c4ccc(CN(C)C)cc4)c3)cc2c1`, the growth inhibition was 34% in assay [1] and 100% (active) in assay [4]. The results for the inhibition in assay [2] and in assay [3] were 23% and 3%, respectively. The result in assay [5], in assay [6], in assay [7] and in assay [8] was inactive.
Regarding `CCOc1ccc(C(=O)Nc2nonc2-c2ccc(OC)c(OC)c2)cc1`, the growth inhibition was 42% in assay [1] and 95% (active) in assay [4]. Moreover, the inhibition is 7% in assay [2] and 5% in assay [3]. The outcome in assay [5], in assay [6], in assay [7] and in assay [8] was inactive.
`O=C(/C=C/c1ccc(Cl)c(Cl)c1)NCCCCCN1CCCC(CNS(=O)(=O)c2ccc(F)cc2)C1` (configuration not stated): the growth inhibition in assay [1] is 7%; in assay [4], 91% (active). Moreover, the inhibition was 56% (active) in assay [2] and 1% in assay [3]. Moreover, the outcome in assay [5], in assay [6], in assay [7] and in assay [8] was inactive.
On to `N#Cc1ccc(/C=C/C(=O)NCCCCCN2CCCN(C(=O)Nc3ccc(Cl)c(C(F)(F)F)c3)CC2)cc1`, for which the results for the growth inhibition in assay [1] and in assay [4] were 13% and 98% (active), respectively. For the same compound, the values for the inhibition in assay [2] and in assay [3] were 28% and 0%, respectively. The result in assay [5], in assay [6], in assay [7] and in assay [8] was inactive.
With `COc1ccc(CCn2c(=N)c(C(=O)NCc3ccccc3)cc3c(=O)n4cccc(C)c4nc32)cc1`, the growth inhibition is 37% in assay [1] and 102% (active) in assay [4]. The values for the inhibition in assay [2] and in assay [3] were 29% and -3%, respectively. Further, the outcome in assay [5], in assay [6], in assay [7] and in assay [8] was inactive.
Take `COc1ccc(CNCc2ccccc2)cc1-c1cccc(S(=O)(=O)NCCN2CCCC2)c1`: the growth inhibition in assay [1] is 36%; in assay [4], 98% (active). The inhibition was 37% in assay [2] and -8% in assay [3]. Moreover, the outcome in assay [5], in assay [6], in assay [7] and in assay [8] was inactive.
For the compound `COc1cc(Nc2nccc(Nc3ccc4c(C)[nH]nc4c3)n2)cc2ccccc12`, the values for the growth inhibition in assay [1] and in assay [4] were 82% (active) and 102% (active), respectively. Besides, the inhibition in assay [2] was 13%; in assay [3], 5%. The result in assay [5], in assay [6], in assay [7] and in assay [8] was inactive.
As for `CCCCCCCC1CC(CC(=O)Nc2ccnc3ccc(OC)cc23)CN1C(=O)OC(C)(C)C` (configuration not stated), the growth inhibition in assay [1] is 34%; in assay [4] it was 100% (active). The results for the inhibition in assay [2] and in assay [3] were 1% and 3%, respectively. The result in assay [5], in assay [6], in assay [7] and in assay [8] was inactive.
Regarding `CC(Oc1cc(-n2cnc3ccc(NC(=O)CCN4CCCCC4)cc32)sc1C(N)=O)c1ccccc1Cl` (configuration not stated), the growth inhibition was 98% (active) in assay [1] and 99% (active) in assay [4]. The inhibition in assay [2] is 95% (active); in assay [3], 1%. Moreover, the result in assay [5], in assay [6], in assay [7] and in assay [8] was inactive.
In the case of `N#Cc1cc(C(=O)c2cc(Br)ccc2O)cn(-c2cc(Cl)cc(Cl)c2)c1=O`, the growth inhibition is 35% in assay [1] and 98% (active) in assay [4]. Besides, the inhibition was 42% in assay [2] and -5% in assay [3]. The outcome in assay [5], in assay [6], in assay [7] and in assay [8] was inactive.
`COc1ccc2nccc(CCC3(O)CCC(NCc4cc5c(cc4F)SCC(=O)N5)CC3)c2c1` (configuration not stated): the growth inhibition in assay [1] was 48%; in assay [4] it was 87% (active). In addition, the inhibition in assay [2] was 9%; in assay [3], -2%. Moreover, the outcome in assay [5], in assay [6], in assay [7] and in assay [8] was inactive.
As to `CCNc1cc(C(=O)N[C@@H](Cc2ccco2)[C@H](O)CNC2CCCCC2)cc(N2CCCCS2(=O)=O)c1`, the growth inhibition in assay [1] was 57% (active); in assay [4], 91% (active). For the same compound, the inhibition in assay [2] was 14%; in assay [3] it was 3%. Further, the result in assay [5], in assay [6], in assay [7] and in assay [8] was inactive.
As to `COc1ccc2nccc(N3CCC(CCNCc4ccc5c(n4)NC(=O)CO5)CC3)c2n1`, the growth inhibition was 72% (active) in assay [1] and 101% (active) in assay [4]. Also, the inhibition is 19% in assay [2] and -7% in assay [3]. In addition, the result in assay [5], in assay [6], in assay [7] and in assay [8] was inactive.
Take `c1ccc(CNCc2cccc(-c3ccc(-c4nc5ccccc5[nH]4)s3)c2)cc1`: the growth inhibition in assay [1] is 63% (active); in assay [4] it was 95% (active). In addition, the figures for the inhibition in assay [2] and in assay [3] were 8% and 3%, respectively. Further, the outcome in assay [5], in assay [6], in assay [7] and in assay [8] was inactive.
For `O=S(=O)(NCCN1CCCC1)c1ccc(-c2ccc(CNCc3ccc(F)cc3)cc2)cc1`, the growth inhibition in assay [1] is 44%; in assay [4] it was 94% (active). In addition, the inhibition in assay [2] is 42%; in assay [3], 4%. Moreover, the result in assay [5], in assay [6], in assay [7] and in assay [8] was inactive.
For the compound `CS(=O)(=O)N1CC2(CCN(CCC(NC(=O)NCc3ccccc3Cl)c3ccc(Cl)c(Cl)c3)CC2)c2ccccc21` (configuration not stated), the values for the growth inhibition in assay [1] and in assay [4] were 98% (active) and 85% (active), respectively. The figures for the inhibition in assay [2] and in assay [3] were 12% and -7%, respectively. The outcome in assay [5], in assay [6], in assay [7] and in assay [8] was inactive.
As to `Cc1cccc(NC(=O)Nc2ccc(I)c(OCCN(C)C)c2)c1C`, the growth inhibition in assay [1] is 17%; in assay [4] it was 96% (active). For the same compound, the inhibition is 13% in assay [2] and 1% in assay [3]. The result in assay [5], in assay [6], in assay [7] and in assay [8] was inactive.
Consider `CC(C)CNCc1ccc(-c2ccc(CN(CCCN3CCN(C)CC3)C(=O)CCC3CCCC3)cc2)cc1`, for which the figures for the growth inhibition in assay [1] and in assay [4] were 87% (active) and 96% (active), respectively. Besides, the inhibition in assay [2] was 50% (active); in assay [3] it was 5%. For the same compound, the outcome in assay [5], in assay [6], in assay [7] and in assay [8] was inactive.

For the origin of these results see PubChem BioAssay.
